Our source for the growth inhibition values is PubChem BioAssay (NCI).

Assay [1] is described as follows: NCI Yeast Anticancer Drug Screen. Data for the rad50 strain (AID 155).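 Also: 0% = growth of vehicle-only cultures of the same strain.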 The settings on record: S. cerevisiae rad50 strain growth inhibition, active compounds read high. In short, it runs like this:
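Inhibition values express reduced yeast growth in compound-treated cultures relative to vehicle-treated controls.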

Assay [2] in a line: NCI Yeast Anticancer Drug Screen. Data for the mec2-1 strain (AID 157). The settings on record: S. cerevisiae mec2-1 strain, active compounds read high. A digest of the protocol: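 Growth inhibition is read against vehicle-treated controls after compound exposure of the mec2-1 yeast strain, which is defective in DNA damage repair or cell cycle control.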
The nature of assay [3]: NCI Yeast Anticancer Drug Screen. Data for the sgs1 mgt1 strain (AID 161).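 Also: 0% = growth of cultures given vehicle only.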 Particulars: S. cerevisiae sgs1 mgt1 strain, active compounds read high. A digest of the protocol: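 Percent growth inhibition was derived by comparing compound-exposed mutant yeast with vehicle-exposed cultures. The strain carries alterations in DNA damage repair.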
A short description of assay [4]: NCI Yeast Anticancer Drug Screen. Data for the cln2 rad14 strain (AID 165).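 Also: 0% = growth equal to vehicle treated cultures.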 The settings on record: S. cerevisiae cln2 rad14 strain, active compounds read high. A digest of the protocol:
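Growth inhibition, relative to vehicle-treated controls, is the read-out. The test organism is a yeast strain with defined genetic alterations, cln2 rad14.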

Assay [5] is described as follows: NCI Yeast Anticancer Drug Screen. Data for the bub3 strain (AID 167). Particulars: S. cerevisiae bub3 mutant strain, active compounds read high. In short, it runs like this:
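Steps: expose the mutant yeast strain to compound; grow alongside vehicle-treated cultures; measure growth; express inhibition against the vehicle cultures.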

The nature of assay [6]: NCI Yeast Anticancer Drug Screen. Data for the mlh1 rad18 strain (AID 175). The settings on record: S. cerevisiae mlh1 rad18 strain growth inhibition, active compounds read high. A digest of the protocol: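 Cells of a genetically altered yeast strain, deficient in DNA damage repair, were treated with compound. Their growth was then compared with that of vehicle-treated cultures to give inhibition.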

The mark [7] stands for this setting: at 5.0 µM (retest, dose inferred, filed as 0.5).
[8] abbreviates: at 50.0 µM (retest, dose inferred, filed as 5.0).

The panel holds about 79,000 compounds, 15% with a hit somewhere; the sample as a whole holds those more often. Unmarked numbers belong to inactive results. Calls of active or inactive are those of the source. Rule as the data show it: active = growth inhibition above about 70%; inactive = the rest.

As to `O=C(O)/C=C/C(=O)Nc1cc2c(cc1Br)-c1ccccc1C2Br` (stereo not given), the growth inhibition was 8% in assay [1] (setting [7]); 77% (active) in assay [1] (setting [8]); 9.15% in assay [1] (at 50.0 µM); 1% in assay [2] (setting [7]); 38% in assay [2] (setting [8]); 40.9% in assay [2] (at 50.0 µM). For the same molecule, the growth inhibition in assay [3] (setting [7]) was 3%; in assay [3] (setting [8]), 69%; in assay [3] (at 50.0 µM) it was 7.45%; in assay [4] (setting [7]), -1%; in assay [4] (setting [8]), 27%; in assay [4] (at 50.0 µM) it was 38.1%. Further, the growth inhibition in assay [5] (setting [7]) is -12%; in assay [5] (setting [8]), 71% (active); in assay [5] (at 50.0 µM), -3.8%; in assay [6] (setting [7]) it was 4%; in assay [6] (setting [8]) it was 81% (active); in assay [6] (at 50.0 µM) it was 11.2%.
For the molecule `O=C(N/C(=C\c1ccccc1)C(=O)N1CCN(c2ccccc2)CC1)c1ccccc1`, the growth inhibition in assay [1] (setting [7]) is -9%; in assay [1] (setting [8]), 6%; in assay [1] (at 50.0 µM), 90.2% (active); in assay [2] (setting [7]), -4%; in assay [2] (setting [8]), -2%; in assay [2] (at 50.0 µM) it was 93.2% (active). For the same molecule, the growth inhibition in assay [3] (setting [7]) was -7%; in assay [3] (setting [8]) it was 7%; in assay [3] (at 50.0 µM), 95.3% (active); in assay [4] (setting [7]), -12%; in assay [4] (setting [8]) it was 0%; in assay [4] (at 50.0 µM), 87.8% (active). In addition, the growth inhibition in assay [5] (setting [7]) is -4%; in assay [5] (setting [8]), 10%; in assay [5] (at 50.0 µM), 88.3% (active); in assay [6] (setting [7]), 0%; in assay [6] (setting [8]) it was 6%; in assay [6] (at 50.0 µM) it was 91.7% (active).
With `Cc1cccc2c1nc1ccccc1[n+]2C`, the growth inhibition is -2% in assay [1] (setting [7]); 97% (active) in assay [1] (setting [8]); 98.3% (active) in assay [1] (at 50.0 µM); 7% in assay [2] (setting [7]); 97% (active) in assay [2] (setting [8]); 97.7% (active) in assay [2] (at 50.0 µM). Also, the growth inhibition in assay [3] (setting [7]) was -2%; in assay [3] (setting [8]) it was 97% (active); in assay [3] (at 50.0 µM) it was 98.5% (active); in assay [4] (setting [7]), 2%; in assay [4] (setting [8]) it was 96% (active); in assay [4] (at 50.0 µM), 87.8% (active). Besides, the growth inhibition in assay [5] (setting [7]) is -2%; in assay [5] (setting [8]) it was 91% (active); in assay [5] (at 50.0 µM) it was 98.2% (active); in assay [6] (setting [7]), 6%; in assay [6] (setting [8]), 95% (active); in assay [6] (at 50.0 µM), 97.5% (active).
Take `COc1ccc2c(c1)[n+]([O-])c(-c1ccc(C)cc1)c(N)[n+]2[O-]`: the growth inhibition in assay [1] (setting [7]) is 17%; in assay [1] (setting [8]) it was 98% (active); in assay [1] (at 50.0 µM), 99.4% (active); in assay [2] (setting [7]), 22%; in assay [2] (setting [8]), 99% (active); in assay [2] (at 50.0 µM), 99.5% (active). The growth inhibition was 38% in assay [3] (setting [7]); 100% (active) in assay [3] (setting [8]); 99.3% (active) in assay [3] (at 50.0 µM); 34% in assay [4] (setting [7]); 96% (active) in assay [4] (setting [8]); 98.8% (active) in assay [4] (at 50.0 µM). Also, the growth inhibition was 75% (active) in assay [5] (setting [7]); 99% (active) in assay [5] (setting [8]); 99.4% (active) in assay [5] (at 50.0 µM); 63% in assay [6] (setting [7]); 98% (active) in assay [6] (setting [8]); 99.2% (active) in assay [6] (at 50.0 µM).
Take `CCOc1ccccc1C(=O)OCc1ccccc1`: the growth inhibition was -7% in assay [1] (setting [7]); 8% in assay [1] (setting [8]); 10.1% in assay [1] (at 50.0 µM); -9% in assay [2] (setting [7]); 4% in assay [2] (setting [8]); 0.65% in assay [2] (at 50.0 µM). For the same molecule, the growth inhibition in assay [3] (setting [7]) was -1%; in assay [3] (setting [8]), 19%; in assay [3] (at 50.0 µM) it was 18.9%; in assay [4] (setting [7]), 23%; in assay [4] (setting [8]), -22%; in assay [4] (at 50.0 µM) it was 15.2%. For the same molecule, the growth inhibition in assay [5] (setting [7]) was 4%; in assay [5] (setting [8]), -20%; in assay [5] (at 50.0 µM), 6.2%; in assay [6] (setting [7]), -19%; in assay [6] (setting [8]), 21%; in assay [6] (at 50.0 µM), 1.55%.
`O=C(O)C(Cc1cc(I)c(O)c(I)c1)C1CCCCC1` (stereo not given): the growth inhibition was 12% in assay [1] (setting [7]); 99% (active) in assay [1] (setting [8]); 99.2% (active) in assay [1] (at 50.0 µM); 8% in assay [2] (setting [7]); 99% (active) in assay [2] (setting [8]); 99.2% (active) in assay [2] (at 50.0 µM). The growth inhibition in assay [3] (setting [7]) is 3%; in assay [3] (setting [8]), 97% (active); in assay [3] (at 50.0 µM), 99.3% (active); in assay [4] (setting [7]), 7%; in assay [4] (setting [8]) it was 99% (active); in assay [4] (at 50.0 µM), 99% (active). The growth inhibition is -11% in assay [5] (setting [7]); 99% (active) in assay [5] (setting [8]); 99.3% (active) in assay [5] (at 50.0 µM); 6% in assay [6] (setting [7]); 99% (active) in assay [6] (setting [8]); 98.8% (active) in assay [6] (at 50.0 µM).
As to `CC(=O)OC1C2C3C(C=CC2[C@H]1OC(C)=O)C1C3C=CC2C1C(OC(C)=O)[C@@H]2OC(C)=O` (stereo not given in full), the growth inhibition was 3% in assay [1] (setting [7]); 14% in assay [1] (setting [8]); 18.4% in assay [1] (at 50.0 µM); -1% in assay [2] (setting [7]); 21% in assay [2] (setting [8]); 11.8% in assay [2] (at 50.0 µM). The growth inhibition in assay [3] (setting [7]) is -173%; in assay [3] (setting [8]), 11%; in assay [3] (at 50.0 µM), 5.2%; in assay [4] (setting [7]), -2%; in assay [4] (setting [8]), 13%; in assay [4] (at 50.0 µM), 14.3%. The growth inhibition is -2% in assay [5] (setting [7]); 4% in assay [5] (setting [8]); -1.9% in assay [5] (at 50.0 µM); 12% in assay [6] (setting [7]); 30% in assay [6] (setting [8]); 12.9% in assay [6] (at 50.0 µM).
In the case of `O=C(NO)Nc1nc(Cl)c(Cl)nc1Cl`, the growth inhibition in assay [1] (setting [7]) was 16%; in assay [1] (setting [8]) it was 97% (active); in assay [1] (at 50.0 µM), 90% (active); in assay [2] (setting [7]), 18%; in assay [2] (setting [8]), 99% (active); in assay [2] (at 50.0 µM), 92.7% (active). Moreover, the growth inhibition is 30% in assay [3] (setting [7]); 99% (active) in assay [3] (setting [8]); 90.2% (active) in assay [3] (at 50.0 µM); 2% in assay [4] (setting [7]); 99% (active) in assay [4] (setting [8]); 83.5% (active) in assay [4] (at 50.0 µM). Further, the growth inhibition is 6% in assay [5] (setting [7]); 98% (active) in assay [5] (setting [8]); 90.3% (active) in assay [5] (at 50.0 µM); 20% in assay [6] (setting [7]); 99% (active) in assay [6] (setting [8]); 90.3% (active) in assay [6] (at 50.0 µM).
For `CN(C)CC/C(=N\Nc1ccc(Cl)cc1Cl)c1ccccc1`, the growth inhibition is 90% (active) in assay [1] (setting [7]); 99% (active) in assay [1] (setting [8]); 99.5% (active) in assay [1] (at 50.0 µM); 79% (active) in assay [2] (setting [7]); 100% (active) in assay [2] (setting [8]); 99.5% (active) in assay [2] (at 50.0 µM). The growth inhibition in assay [3] (setting [7]) was 97% (active); in assay [3] (setting [8]), 100% (active); in assay [3] (at 50.0 µM) it was 99.5% (active); in assay [4] (setting [7]), 95% (active); in assay [4] (setting [8]), 99% (active); in assay [4] (at 50.0 µM), 99.2% (active). For the same molecule, the growth inhibition in assay [5] (setting [7]) was 96% (active); in assay [5] (setting [8]) it was 100% (active); in assay [5] (at 50.0 µM), 99.5% (active); in assay [6] (setting [7]), 96% (active); in assay [6] (setting [8]) it was 100% (active); in assay [6] (at 50.0 µM), 99.2% (active).
Consider `CCN(CC)CCNc1ccc(OC)c2cccnc12`, for which the growth inhibition in assay [1] (setting [7]) is 15%; in assay [1] (setting [8]), 30%; in assay [1] (at 50.0 µM), 99.3% (active); in assay [2] (setting [7]), 1%; in assay [2] (setting [8]), 9%; in assay [2] (at 50.0 µM), 99.4% (active). The growth inhibition was 8% in assay [3] (setting [7]); 16% in assay [3] (setting [8]); 99.3% (active) in assay [3] (at 50.0 µM); 5% in assay [4] (setting [7]); -2% in assay [4] (setting [8]); 98% (active) in assay [4] (at 50.0 µM). For the same molecule, the growth inhibition in assay [5] (setting [7]) was 10%; in assay [5] (setting [8]), 16%; in assay [5] (at 50.0 µM), 99.5% (active); in assay [6] (setting [7]), 17%; in assay [6] (setting [8]), 25%; in assay [6] (at 50.0 µM) it was 98.8% (active).
